27 molecules from PubChem BioAssay (EPA / NIEHS) can be followed below.

The source made the active and inactive calls. Rule for the calls: active = hit-call score of the fitted dose curve at least 0.9, where 1 is the maximum; inactive = score below 0.9.

Assay [1] deals with Transcription factor E2F1 (Homo sapiens) (UniProt Q01094). As to the kind of experiment: ATG_E2F_CIS: Attagene CIS-FACTORIAL HepG2 Assay for human E2F Transcription Factor 1 (AID 2282935). The conditions noted are these: HepG2 Attagene cis-reporter, E2F reporter RNA transcripts; actives raise or lower the signal. In outline:
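Cis-element reporter mRNA induction in transiently transfected HepG2, 24 h exposure. Activity fitted in both directions relative to DMSO negative control.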

Assay [2] can be described thus: ATG_E_Box_CIS: Attagene CIS-FACTORIAL HepG2 Assay for human Enhancer Box (E-box) (AID 2282936). The conditions noted are these: HepG2 E-box cis-reporter transcription, actives raise or lower the signal. In outline:
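Cells: HepG2 (human liver), transient MRTU transfection. Exposure 24 h. RNA → oligo(dT) RT → PCR → 6-FAM label → HpaI → CE. Activity fitted both directions relative to DMSO.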

A short description of assay [3]: ATG_M_61_CIS: Attagene CIS-FACTORIAL HepG2 Assay for M61 Transcription Factor (Internal Marker) (AID 2282937). The conditions noted are these: HepG2 Attagene CIS-FACTORIAL M61 internal marker reporter; actives raise or lower the signal. In outline:
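Readout: fluorescent reporter mRNA fragments resolved by capillary electrophoresis after RT-PCR. Transiently transfected human HepG2 cells carried MRTU constructs reporting endogenous TF activity; 24 h chemical exposure; gain or loss of signal fitted relative to DMSO.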

Assay [4] is described as follows: ATG_EGR_CIS: Attagene CIS-FACTORIAL HepG2 Assay for human Early Growth Response 1 (EGR1) (AID 2282938). The following applies: HepG2 Attagene CIS-FACTORIAL EGR reporter mRNA; actives raise or lower the signal. In outline: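 Read-out: fluorescent reporter-mRNA fragments resolved by capillary electrophoresis after RT-PCR, 24 h post-dose in transiently transfected HepG2. Endogenous transcription-factor activity reported via cis-element-regulated reporter units; gain or loss fitted relative to DMSO.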

The nature of assay [5]: ATG_M_19_CIS: Attagene CIS-FACTORIAL HepG2 Assay for M19 Transcription Factor (Internal Marker) (AID 2282939). The conditions noted are these: HepG2 Attagene CIS-FACTORIAL M19 internal marker reporter; actives raise or lower the signal. In outline: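 HepG2 cells transiently transfected with cis-regulated multiple reporter transcription units were dosed for 24 h; reporter mRNA was quantified by RT-PCR, 6-FAM primer-extension labelling, HpaI digestion and capillary electrophoresis, with bidirectional fitting against DMSO baseline.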

Assay [6] is described as follows: ATG_ERE_CIS: Attagene CIS-FACTORIAL HepG2 Assay for Estrogen Response Element (ERE) (AID 2282940). The conditions noted are these: HepG2 ERE cis-reporter, Attagene RNA transcript; actives raise or lower the signal. Put shortly:
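HepG2 cells transiently transfected with cis-promoter-driven multiplexed reporter transcription units report endogenous TF activity. After 24 h compound exposure, reporter mRNA is quantified by RT-PCR with capillary electrophoresis fluorescence; bidirectional fitting versus DMSO baseline.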

Assay [7] is described as follows: ATG_Ets_CIS: Attagene CIS-FACTORIAL HepG2 Assay for human Erythroblast Transformation Specific (ETS) (AID 2282941). The conditions noted are these: HepG2 ETS cis-reporter transcription, actives raise or lower the signal. Put shortly:
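HepG2 cells transiently transfected with cis-promoter reporter transcription units were dosed for 24 h; reporter mRNA was measured by RT-PCR, 6-FAM primer extension, HpaI digestion and capillary electrophoresis, with bidirectional fitting against DMSO baseline.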

Assay [8] can be described thus: ATG_FoxO_CIS: Attagene CIS-FACTORIAL HepG2 Assay for human Forkhead box O (FoxO) (AID 2282943). The following applies: HepG2 Attagene cis-reporter, FoxO element, mRNA; actives raise or lower the signal. Put shortly: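 Human hepatoma HepG2 cells carry transiently introduced reporter transcription units controlled by cis promoter elements. Chemical treatment lasted 24 h, and mRNA signal was compared with DMSO.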

A short description of assay [9]: ATG_GATA_CIS: Attagene CIS-FACTORIAL HepG2 Assay for human GATA Binding Protein (AID 2282944). The conditions noted are these: HepG2 GATA cis-element reporter, Attagene multiplex mRNA; actives raise or lower the signal. In outline:
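HepG2 cells transiently transfected with multiplexed cis-element reporter units reflecting endogenous transcription factor activity; reporter mRNA measured after 24 h dosing by RT-PCR, 6-FAM labeling, HpaI digestion and capillary electrophoresis. Bidirectional fitting versus DMSO baseline.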

In assay [10] the target is Hepatocyte nuclear factor 3-beta (Homo sapiens) (UniProt Q9Y261). As to the kind of experiment: ATG_FoxA2_CIS: Attagene CIS-FACTORIAL HepG2 Assay for human Forkhead box A2 (FOXA2) (AID 2282942). The conditions noted are these: HepG2 cis-reporter transcription factor activity, 24 h; actives raise or lower the signal. Put shortly:
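Readout: fluorescent reporter transcripts resolved by capillary electrophoresis after RT-PCR. Transiently transfected HepG2, 24 h compound exposure, endogenous TF activity at cis promoter elements. Gain or loss of signal fitted relative to DMSO.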

Sequence of Hepatocyte nuclear factor 3-beta (Homo sapiens) (Q9Y261 whole entry, looked up): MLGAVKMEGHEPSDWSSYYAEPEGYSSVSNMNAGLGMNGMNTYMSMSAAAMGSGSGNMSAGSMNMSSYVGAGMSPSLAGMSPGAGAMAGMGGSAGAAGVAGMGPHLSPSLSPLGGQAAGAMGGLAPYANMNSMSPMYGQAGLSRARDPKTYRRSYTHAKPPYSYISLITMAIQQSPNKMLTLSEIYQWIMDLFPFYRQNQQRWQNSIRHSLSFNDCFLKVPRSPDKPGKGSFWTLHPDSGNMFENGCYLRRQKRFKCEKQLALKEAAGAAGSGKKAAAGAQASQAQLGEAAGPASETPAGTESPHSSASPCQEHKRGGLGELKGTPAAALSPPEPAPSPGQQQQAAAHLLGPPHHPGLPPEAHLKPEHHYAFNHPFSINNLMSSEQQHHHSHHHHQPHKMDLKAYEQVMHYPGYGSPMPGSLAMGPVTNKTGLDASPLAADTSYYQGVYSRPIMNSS
Sequence of Transcription factor E2F1 (Homo sapiens) (Q01094 whole entry, looked up): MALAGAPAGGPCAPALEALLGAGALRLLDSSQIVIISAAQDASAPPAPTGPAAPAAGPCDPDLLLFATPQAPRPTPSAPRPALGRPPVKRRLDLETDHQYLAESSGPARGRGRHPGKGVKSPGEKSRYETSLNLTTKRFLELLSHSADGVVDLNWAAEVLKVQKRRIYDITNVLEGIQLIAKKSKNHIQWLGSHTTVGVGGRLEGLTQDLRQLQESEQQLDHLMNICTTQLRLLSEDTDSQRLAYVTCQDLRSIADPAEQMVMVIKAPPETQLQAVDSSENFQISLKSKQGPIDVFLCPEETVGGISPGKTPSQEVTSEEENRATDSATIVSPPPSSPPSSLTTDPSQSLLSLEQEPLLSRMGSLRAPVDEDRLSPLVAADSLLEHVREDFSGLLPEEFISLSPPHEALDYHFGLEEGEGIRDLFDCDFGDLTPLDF

For the molecule `CCC=C(C)C=O`, the molecule was classed as inactive in [1], in assay [2], in assay [3], in assay [4], in assay [5] and in assay [7]. For the same molecule, the call in assay [8] and in [9] was inactive. The AC50 in assay [6] was 27.4 µM (active).

Turning to `CC(C)(C)c1ccc(S)cc1`, the molecule was classed as inactive in assay [1], in assay [2], in assay [3], in [4], in assay [5] and in [6]. Besides, the molecule was classed as inactive in assay [7], in assay [8] and in assay [9].

As to `CCCC1CCC(=O)CC1`, the call in [1], in assay [2], in [3], in assay [4], in assay [5] and in assay [6] was inactive. For the same molecule, the outcome in assay [7], in assay [8] and in assay [9] was inactive.

With `NNC(=O)OCc1ccccc1`, the outcome in assay [1], in assay [2], in assay [3], in assay [4], in assay [5] and in [6] was inactive. For the same molecule, the molecule was classed as inactive in [7], in assay [8] and in assay [9].

As to `NC(=O)c1c(Cl)cccc1Cl`, the call in assay [1], in assay [2], in assay [3], in assay [4], in [5] and in [6] was inactive. Also, the outcome in assay [7], in assay [10], in [8] and in [9] was inactive.

For `CC1=CCC(C(C)C)=CC1`, the result in [1], in assay [2], in [3], in [4], in assay [5] and in [6] was inactive. The molecule was called inactive in assay [7], in assay [8] and in assay [9].

As to `NC(=O)c1cnccn1`, the result in [1], in assay [2], in assay [3], in [4], in assay [5] and in assay [6] was inactive. For the same molecule, the outcome in assay [7], in [10], in assay [8] and in assay [9] was inactive.

With `CC12CCC(C1)C(C)(C)C2O` (stereo not given), the result in assay [1], in [2], in [3], in [4], in assay [5] and in assay [6] was inactive. Further, the call in assay [7], in [10], in [8] and in assay [9] was inactive.

Consider `CCOC(=O)CC1(C)OCC(C)O1` (stereo not given), for which the outcome in assay [1], in assay [2], in assay [3], in assay [4], in [5] and in [6] was inactive. Also, the result in assay [7], in assay [8] and in assay [9] was inactive.

As to `[O-]/[N+](=N\O)c1ccccc1`, the call in assay [1], in [2], in assay [3], in [4], in assay [5] and in assay [7] was inactive. Besides, the call in [8] and in assay [9] was inactive. For the same molecule, the AC50 in assay [6] was 27.7 µM (active).

As for `O=C1OCc2ccccc21`, the molecule was classed as inactive in assay [1], in assay [2], in [3], in [4], in assay [5] and in assay [6]. Moreover, the result in assay [7], in [10], in [8] and in assay [9] was inactive.

Turning to `C=CC(=O)OCC(CO)(COC(=O)C=C)COC(=O)C=C`, the AC50 in [1] was 27 µM (active); in [2], 22.2 µM (active); in [4] it was 5.52 µM (active); in assay [8] it was 13.4 µM (active). Also, the outcome in [3], in assay [5], in assay [6], in [7] and in assay [9] was inactive.

Consider `CCCCCCCCCCOC(=O)c1ccccc1C(=O)OCCCCCCCC`, for which the molecule was called inactive in [1], in [2], in assay [3], in [4], in assay [5] and in [6]. Besides, the result in assay [7], in [10], in assay [8] and in assay [9] was inactive.

Turning to `NC(=O)NC(N)=O`, the result in assay [1], in assay [2], in assay [3], in assay [4], in [5] and in assay [6] was inactive. In addition, the molecule was called inactive in [7], in assay [8] and in assay [9].

Turning to `CCCCOCCOCCO`, the molecule was called inactive in assay [1], in assay [2], in [3], in [4], in assay [5] and in [6]. In addition, the outcome in assay [7], in [8] and in assay [9] was inactive.

On to `CC(C)(C)C1CCC(O)CC1` (stereo not given), for which the call in assay [1], in assay [2], in assay [3], in [4], in assay [5] and in [7] was inactive. The molecule was classed as inactive in [10], in assay [8] and in [9]. Moreover, the half-maximal activity concentration (AC50) in assay [6] was 32.8 µM (active).

With `CCCc1ccc(N)cc1`, the call in [1], in [2], in assay [3], in assay [4], in assay [5] and in [6] was inactive. Besides, the molecule was called inactive in assay [7], in assay [10], in assay [8] and in [9].

Regarding `CCOC(=O)C=Cc1ccccc1`, the molecule was called inactive in assay [1], in [3], in assay [4], in assay [5], in assay [6] and in assay [7]. The outcome in [10], in assay [8] and in assay [9] was inactive.

As to `C=COCC1CCC(COC=C)CC1` (stereo not given), the outcome in assay [1], in assay [2], in [3], in assay [4], in assay [5] and in assay [6] was inactive. Also, the result in assay [10], in assay [8] and in [9] was inactive.

For the molecule `CN(C)C(=O)Nc1ccccc1`, the result in assay [1], in assay [2], in [3], in assay [4], in assay [5] and in assay [6] was inactive. Further, the molecule was classed as inactive in [10], in assay [8] and in assay [9].

Take `CCC(C)(C)C1CCC(=O)CC1`: the outcome in [1], in assay [2], in assay [3], in assay [4], in assay [5] and in assay [10] was inactive. For the same molecule, the outcome in assay [8] and in assay [9] was inactive. Besides, the half-maximal activity concentration (AC50) in assay [6] was 16.7 µM (active).

In the case of `c1ccc(Cc2ccccc2)cc1`, the molecule was called inactive in assay [1], in assay [2], in assay [3], in assay [4], in assay [5] and in assay [10]. Besides, the result in assay [8] and in [9] was inactive. In addition, in [6], the half-maximal activity concentration (AC50) was 100 µM (active).

For the molecule `Cc1cc(O)c2c(c1)C(=O)c1cc(O)cc(O)c1C2=O`, the molecule was classed as inactive in assay [1], in assay [2], in assay [3], in assay [4], in assay [5] and in assay [10]. Also, the molecule was called inactive in [9]. Further, the AC50 in [6] is 0.602 µM (active); in assay [8], 26.2 µM (active).

In the case of `CC1=CC(O)CC(C)(C)C1` (stereo not given), the outcome in [1], in [2], in assay [3], in assay [4], in assay [5] and in assay [6] was inactive. In addition, the call in assay [10], in [8] and in assay [9] was inactive.

On to `CCCCCCCCCO`, for which the result in assay [1], in assay [2], in assay [3], in assay [4], in assay [5] and in assay [6] was inactive. The call in assay [10], in assay [8] and in assay [9] was inactive.

On to `CC1=C(C=O)C(C)(C)CCC1`, for which the outcome in assay [1], in assay [2], in [3], in assay [4], in assay [5] and in assay [6] was inactive. For the same molecule, the outcome in assay [10], in assay [8] and in assay [9] was inactive.

Turning to `O=c1cc[nH]cc1`, the call in assay [1], in [2], in assay [3], in [4], in [5] and in [6] was inactive. Further, the molecule was classed as inactive in assay [7], in [8] and in assay [9].
